NSD2 HMT inh: NSD2 histone methyltransferase inhibitors, primary screen, biochemical, AlphaScreen, single concentration, set 2. NSD2 peptide methylation, 120 min. inhibition, % at 12.5 µM. 310,000 compounds, 0.54% hits. AID 743445, 2014; in the data active = inhibition above about 50%
SUMO Mot1 rescue: yeast Mot1-301 growth rescue at high temperature, primary screen, SUMOylation pathway inhibitor project, S. cerevisiae, ATP luminescence, 38.5C; S. cerevisiae Mot1-301 growth rescue; percent above DMSO median, 100 means doubled; growth rescue, % at 18.8 µM; 320,000 compounds, 1% hits; AID 2716, 2010;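 active = every valid replicate shows activation above 250% relative to neutral control wells; inactive = the rest, any valid replicate at or below 250%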;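 also: OY570 slx delta 5 strain wells were the positive control but not used for scaling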
CDK5 inh: inhibitors of human CDK5/p35 kinase, primary screen, biochemical, single concentration | Cyclin-dependent kinase 5 (Homo sapiens) + Cyclin-dependent kinase 5 activator 1 (Homo … | Recombinant CDK5/p35, ADP-Glo luminescence, 60 min | inhibition, % at 10 µM | 330,000 compounds, 0.01% hits | AID 488839, 2010;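 active = highest replicate inhibition of at least 50% and at least 75% of replicates reaching 50%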;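 also: plate controls were DMSO neutral control for no effect and GW8510 at 10 µM for full effect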
Target sequence (Q00535 whole entry, looked up): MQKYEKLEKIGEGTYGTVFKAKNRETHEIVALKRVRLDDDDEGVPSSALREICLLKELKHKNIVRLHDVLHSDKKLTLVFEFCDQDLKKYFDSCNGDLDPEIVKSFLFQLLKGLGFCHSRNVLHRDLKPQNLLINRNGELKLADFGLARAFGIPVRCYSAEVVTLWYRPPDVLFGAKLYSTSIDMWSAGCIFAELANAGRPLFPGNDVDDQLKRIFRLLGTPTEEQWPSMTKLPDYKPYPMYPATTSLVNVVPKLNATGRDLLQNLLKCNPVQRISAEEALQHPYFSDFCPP
Target sequence (Q15078 whole entry, looked up): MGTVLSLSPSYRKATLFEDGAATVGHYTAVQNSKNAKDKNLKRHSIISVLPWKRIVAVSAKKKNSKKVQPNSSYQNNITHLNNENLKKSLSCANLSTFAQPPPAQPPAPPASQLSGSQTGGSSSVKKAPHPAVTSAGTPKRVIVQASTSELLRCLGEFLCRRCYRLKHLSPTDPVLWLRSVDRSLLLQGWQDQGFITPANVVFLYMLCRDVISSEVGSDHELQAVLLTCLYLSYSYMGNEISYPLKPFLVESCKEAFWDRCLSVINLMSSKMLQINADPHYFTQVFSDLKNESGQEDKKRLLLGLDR
ALR H2O2 inh: inhibitors of human ALR sulfhydryl oxidase, primary screen, biochemical, H2O2 detection, HRP-luminol luminescence, single point | FAD-linked sulfhydryl oxidase ALR (Homo sapiens), P55789 | purified ALR, DTT oxidation | AID 485317, 2010 | 290,000 compounds, 3.8% hits | inhibition, % (test concentration not listed);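 active = mean replicate inhibition above about 79%, with every replicate also reaching it, limit read from the data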
Casp6 inh: human caspase-6 inhibitors, primary screen, biochemical, VEID-R110 fluorescence, single point, set 2; 350,000 compounds, 0.53% hits; inhibition, % at 12.5 µM; purified caspase-6, Z-VEID-R110 cleavage fluorescence; P55212;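 active = mean inhibition across replicates at least about 35%, with every replicate also reaching that limit, limit read from the data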;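 also: 0% = median of neutral control wells and 100% = no fluorescence left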
Glyco luc inh: increase of ERlucT glycosylation luciferase signal, primary screen, N-linked glycosylation inhibitor project, D54 ERlucT cells, luminescence, set 2. D54 ERlucT glycosylation luciferase reporter, 24 h; percent of 100 nM tunicamycin response. reporter increase, % at 12.5 µM. 360,000 compounds, 0.23% hits;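 active = mean luciferase reporter signal, scaled so untreated is 0 and the glycosylation-blocking control 100, at or above a set limit in every replicate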;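 also: luciferase carries N-glycosylation sites so blocking glycosylation raises the light; 0% = median of neutral control wells and 100% = median of 100 nM tunicamycin wells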
* marks the source's active call; other numbers are inactive results. Shown are actives, neighbours in structure and some others; about 3.9% of the full set was active somewhere.

Screening CCCC(=O)OC/C(O)=C(\C#N)c1nc2ccccc2[nH]1 returned NSD2 HMT inh 0, SUMO Mot1 rescue -22, CDK5 inh -2, ALR H2O2 inh -28 and Glyco luc inh 20.
O=C1CCCCN1CCC(=O)N1CCCC(N2CCN(c3cccc(Cl)c3)CC2)C1 (configuration not stated) was read as SUMO Mot1 rescue -9, CDK5 inh 1, ALR H2O2 inh inconclusive, Casp6 inh 1 and Glyco luc inh 2.
Screening CCOc1ccc2nc(N3CCC(C(=O)NC4CCCCC4)CC3)sc2c1 returned NSD2 HMT inh -1, SUMO Mot1 rescue 344*, CDK5 inh -2, Casp6 inh 0 and Glyco luc inh -5.
For COC(=O)CCC(=O)Nc1nc(-c2ccccc2)cs1 the results were SUMO Mot1 rescue 334*, CDK5 inh 2, ALR H2O2 inh -3, Casp6 inh -1 and Glyco luc inh 3.
`CCC(=O)Nc1sc2c(c1C(N)=O)CCC2` gave NSD2 HMT inh 2, SUMO Mot1 rescue 3, CDK5 inh 5, ALR H2O2 inh 43 and Glyco luc inh 2.
Screening Cc1occc1C(=O)Nc1ccccc1C(=O)O returned NSD2 HMT inh 3, SUMO Mot1 rescue -5, CDK5 inh 3, ALR H2O2 inh 3 and Glyco luc inh -1.
Screening Cc1ccc(NC(=O)CSCC(=O)Nc2ccc(N3CCOCC3)c(Cl)c2)cc1 returned NSD2 HMT inh -1, SUMO Mot1 rescue 15, CDK5 inh 1, ALR H2O2 inh 98* and Glyco luc inh 0.
`O=C(NC1CCCC(C(F)(F)F)C1)c1ccc([N+](=O)[O-])o1` (configuration not stated) gave NSD2 HMT inh 2, SUMO Mot1 rescue 92, CDK5 inh -6, ALR H2O2 inh -100, Casp6 inh 5 and Glyco luc inh 29*.
`CC(C)NC(=O)N(C)C[C@@H]1Oc2ccc(NC(=O)Cc3ccccc3)cc2CC(=O)N([C@@H](C)CO)C[C@H]1C` gave Casp6 inh 0.
For CN(CC(=O)Nc1ccccc1Cl)C(=O)COC(=O)c1cccs1 the results were NSD2 HMT inh -4, SUMO Mot1 rescue -8, CDK5 inh 2, ALR H2O2 inh -3, Casp6 inh 0 and Glyco luc inh 2.
COc1ccc2[nH]c(=O)c(CN(C(=O)c3ccccn3)C3CCCCC3)cc2c1 was read as NSD2 HMT inh -1, SUMO Mot1 rescue 0, CDK5 inh 0, ALR H2O2 inh 99* and Glyco luc inh 3.
`COc1ccccc1C#Cc1ccc([C@@H]2[C@H]3CN(CCC(F)(F)F)CCCCN3[C@H]2CO)cc1` gave Casp6 inh -3.
Screening CC(C)Cn1c(-c2csc(C(C)C)c2)n[nH]c1=S returned NSD2 HMT inh 0, SUMO Mot1 rescue 3, CDK5 inh -1, ALR H2O2 inh 94*, Casp6 inh 4 and Glyco luc inh -1.
CC(=O)Nc1ccc(N2C(=O)CSC2c2ccc(F)cc2)cc1 (configuration not stated) was read as NSD2 HMT inh -3, SUMO Mot1 rescue 9, CDK5 inh -4, ALR H2O2 inh 99* and Glyco luc inh -1.
`CO[C@@H]1CN(C)C(=O)c2ccc(NS(C)(=O)=O)cc2OC[C@@H](C)N(C(=O)C2CCCC2)C[C@H]1C` gave Casp6 inh -2.
Screening CCC1(c2ccccc2)CN(C)C1=O (configuration not stated) returned NSD2 HMT inh 0 and Glyco luc inh 2.
`Cc1ccnc(NC(=O)c2cccc(NC(=O)c3ccccc3Cl)c2)c1` gave NSD2 HMT inh -1.
COC(=O)c1ccccc1NC(=O)NC1CCCC1 was read as NSD2 HMT inh -3, SUMO Mot1 rescue -15, CDK5 inh 1, ALR H2O2 inh -4, Casp6 inh 3 and Glyco luc inh 2.
For CCn1c(=Nc2ccc(N3CCOCC3)cc2)ccc2ccccc21 the results were NSD2 HMT inh 3, SUMO Mot1 rescue -7, CDK5 inh 0, ALR H2O2 inh 67 and Glyco luc inh -6.
For COc1ccc2c3c([nH]c2c1)[C@H](CO)N(S(C)(=O)=O)CC31CCN(C(=O)Cc2cccnc2)CC1 the results were Casp6 inh 2.
`Nc1ccc2nc(SCC(=O)N3CCOCC3)sc2c1` gave NSD2 HMT inh 28, SUMO Mot1 rescue -19, CDK5 inh 0, ALR H2O2 inh 99*, Casp6 inh 1 and Glyco luc inh -2.
For CC(C(=O)Nc1ccc(C(=O)O)c(O)c1)N1C(=O)/C(=C\c2ccco2)SC1=S (configuration not stated) the results were SUMO Mot1 rescue 3, CDK5 inh -2, ALR H2O2 inh 18 and Glyco luc inh -2.
`CC(=O)N(C)C[C@@H]1Oc2ncc(C#CC3(O)CCCC3)cc2C(=O)N([C@@H](C)CO)C[C@H]1C` gave Casp6 inh 4.
For C[C@@H]1CCCCO[C@H](CN(C)S(=O)(=O)c2ccc(Cl)cc2)[C@@H](C)CN([C@H](C)CO)C(=O)c2cc(NC(=O)Nc3ccccc3)ccc2O1 the results were Casp6 inh -4.
`COc1ccc(CN=C(N)N=C(N)N)cc1Cl` gave NSD2 HMT inh -8, SUMO Mot1 rescue 15, CDK5 inh 0, ALR H2O2 inh 31, Casp6 inh 56* and Glyco luc inh -3.
COc1cc(/C=C2\SC(=S)N(CC(=O)O)C2=O)ccc1OS(=O)(=O)c1ccc(C)cc1 was read as NSD2 HMT inh 3, SUMO Mot1 rescue 194, CDK5 inh 2, ALR H2O2 inh 89*, Casp6 inh 41* and Glyco luc inh 0.
`OCC(O)CN1CCN(c2ccccc2)CC1` (configuration not stated) gave SUMO Mot1 rescue 86, CDK5 inh 1, ALR H2O2 inh inconclusive, Casp6 inh 2 and Glyco luc inh 0.
For O=C(c1c[nH]c2ccccc12)N1CCN(c2ccccc2)CC1 the results were NSD2 HMT inh 2, SUMO Mot1 rescue -7, CDK5 inh -2, ALR H2O2 inh 87*, Casp6 inh -4 and Glyco luc inh 1.
For O=C(NN1C(=O)/C(=C/c2cc([N+](=O)[O-])ccc2O)SC1=S)c1ccccc1O the results were SUMO Mot1 rescue 1 and ALR H2O2 inh 81*.
For COc1cccc(S(=O)(=O)N[C@H]2CC[C@H](CC(=O)NCc3ccccc3)O[C@@H]2CO)c1 the results were Casp6 inh 3.
`CCc1nnc(NC(=O)CCS(=O)(=O)Cc2ccccc2)s1` gave NSD2 HMT inh -10, SUMO Mot1 rescue -3, CDK5 inh 1, Casp6 inh 2 and Glyco luc inh -5.
